Results taken from PubChem BioAssay (EPA / NIEHS).
Results filed as inconclusive are left out. Some structures have more than one record in an assay (separate samples or runs), and their calls can disagree. The source made the active and inactive calls. Rule for the calls: active = hit-call score of the fitted dose curve at least 0.9, where 1 is the maximum; inconclusive = response in the unintended direction; inactive = score below 0.9. Peptide text beside a SMILES is read from it.

Tests used:
[1] = biological target: rat Thyrotropin Releasing Hormone Receptor (TRH), Trhr (gene 25570) (UniProt Q01717); assay: NVS_GPCR_rTRH: NovaScreen (NVS) G Protein-Coupled Receptor Assay for rat Thyrotropin Releasing Hormone Receptor (TRH) (AID 2283329);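 note: hit means lower bound tracer signal versus DMSO baseline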
Summary of the method: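 Test compounds are screened at 25 uM in duplicate against radioligand binding in rat forebrain membranes, with active pairs followed up over a concentration range. Detection uses filter-based radiodetection after a 4 h exposure.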

[2] = biological target: human Peripheral-type Benzodiazepine Receptor (PBR), TSPO (gene 706) (UniProt P30536); assay: NVS_MP_hPBR: NovaScreen (NVS) Membrane Protein Assay for human Peripheral-type Benzodiazepine Receptor (PBR) (AID 2283331);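 note: hits reduce radioligand binding relative to DMSO baseline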
Summary of the method: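 Radioligand displacement on human colonic cell membranes, 1 h incubation; bound radioactivity by filtration and scintillation counting. Primary screen in duplicate at 25 uM single concentration, actives followed up in concentration series; loss of binding versus DMSO.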

[3] = biological target: Estrogen receptor (Homo sapiens) (UniProt P03372); assay: OT_ER_ERaERa_1440: Odyssey Thera (OT) 24-hour HEK293T Protein-Complementation Assay for Estrogen Receptor-alpha/-alpha Homodimer (AID 2283349);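 note: hits raise fluorescence above DMSO for agonists and antagonists alike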
Summary of the method: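 HEK293T cells stably expressing the human ER alpha ligand-binding domain (aa 310-547) as a homodimer PCA were dosed for 24 hours. Fluorescence intensity was read by laser scanning cytometry, and gain of signal was fitted relative to DMSO vehicle.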

[4] = biological target: Estrogen receptor (Homo sapiens) (UniProt P03372); assay: OT_ER_ERaERa_0480: Odyssey Thera (OT) 8-hour HEK293T Protein-Complementation Assay for Estrogen Receptor-alpha/-alpha Homodimer (AID 2283351);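 note: rise in fluorescence from reassembled reporter fragments on ERα LBD homodimer in nucleus or whole cell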
Summary of the method: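 The readout is complementation of fragments fused to the human ER alpha ligand-binding domain (aa 310-547), stably expressed in HEK293T cells. After 8 h of exposure, the increase in nuclear/cytoplasmic fluorescence was measured by laser scanning cytometry and fitted relative to DMSO.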

[5] = biological target: rat Peripheral-type Benzodiazepine Receptor (PBR), Tspo (gene 24230) (UniProt P16257); assay: NVS_MP_rPBR: NovaScreen (NVS) Membrane Protein Assay for rat Peripheral-type Benzodiazepine Receptor (PBR) (AID 2283335)
Summary of the method: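 Rat kidney membranes; radioligand binding with displacement, filter-based scintillation counting, 1 h incubation. Primary screen in duplicate at 25 uM, actives followed in concentration series; loss of binding vs DMSO.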

[6] = biological target: bovine Estrogen Receptor (ER), ESR1 (gene 407238) (UniProt P49884); assay: NVS_NR_bER: NovaScreen (NVS) Nuclear Receptor Binding Assay for bovine Estrogen Receptor (ER) (AID 2283345);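 note: actives lower the bound radioligand count which means they displace the ER ligand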
Summary of the method: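 Bovine uterine membranes; tritiated or iodinated radioligand; competitive displacement; 18 h; scintillation read; DMSO negative control; 25 uM duplicates, then concentration series for actives.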

[7] = biological target: Estrogen receptor (Homo sapiens) (UniProt P03372); assay: NVS_NR_hER: NovaScreen (NVS) Nuclear Receptor Binding Assay for human Estrogen Receptor (ER) (AID 2283348)
Summary of the method: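 Radioligand competitive displacement binding to estrogen receptor from MCF7 extract, cell-free; 18 h after dosing, scintillation read-out. Primary screen in duplicate at 25 uM; actives followed up in concentration series; loss of signal vs DMSO.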

[8] = biological target: T1, Estrogen receptor (Homo sapiens) + Estrogen receptor beta (Homo sapiens) (UniProt P03372+Q92731); assay: OT_ER_ERaERb_0480: Odyssey Thera (OT) 8-hour HEK293T Protein-Complementation Assay for Estrogen Receptor-alpha/-beta Heterodimer (AID 2283352)
Summary of the method: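 Increase in mean fluorescence intensity, measured by laser scanning plate cytometry, reported ER-alpha/ER-beta LBD complementation in HEK293T cells after 8 h chemical exposure. DMSO served as baseline; basal signal is low, punctate and cytoplasmic.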

[9] = biological target: T1, Estrogen receptor (Homo sapiens) + Estrogen receptor beta (Homo sapiens); assay: OT_ER_ERaERb_1440: Odyssey Thera (OT) 24-hour HEK293T Protein-Complementation Assay for Estrogen Receptor-alpha/-beta Homodimer (AID 2283356);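 note: heteromer of ER alpha and ER beta binding domains; hits raise reporter fluorescence and both agonists and antagonists give an increase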
Summary of the method: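 Heterodimerisation of ERα (aa 310-547) and ERβ (aa 263-489) ligand binding domains was tracked as fluorescence gain in stably transfected HEK293T cells following 24 h dosing, normalised to DMSO controls.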

[10] = biological target: Estrogen receptor beta (Homo sapiens) (UniProt Q92731); assay: OT_ER_ERbERb_0480: Odyssey Thera (OT) 8-hour HEK293T Protein-Complementation Assay for Estrogen Receptor-beta/-beta Homodimer (AID 2283357);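 note: active means signal gain over DMSO baseline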
Summary of the method: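 Fluorescence intensity, nuclear for agonists and nuclear plus cytoplasmic for antagonists, was quantified by laser scanning cytometry versus vehicle after 8 h treatment. The cells were HEK293T stably carrying ER beta LBD fragment-complementation partners.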

[11] = biological target: Sodium channel protein type 1 subunit alpha (Rattus norvegicus) (UniProt P04774); assay: NVS_IC_rNaCh_site2: NovaScreen (NVS) Ion Channel Assay for rat Sodium Channel, Site 2 (NaCh) (AID 2283322);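 note: hit means loss of radioligand binding signal relative to DMSO so AC50 marks displacement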
Summary of the method: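 Membranes: rat forebrain. Format: competitive radioligand displacement, filter separation, scintillation readout, 1 h exposure. Primary screen in duplicate at 25 uM; actives retested in concentration series.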

[12] = biological target: Androgen Receptor/SRC-1 Co-activator, AR (gene 367) (UniProt P10275); assay: OT_AR_ARSRC1_0480: Odyssey Thera (OT) 8-hour HEK293T Protein-Complementation Assay for Androgen Receptor/SRC-1 Co-activator (AID 2283354);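 note: hits raise the complementation signal above DMSO so AC50 marks enhancers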
Summary of the method: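 HEK293T cells stably expressing AR and SRC-1 fused to Venus YFP fragments, imaged 8 h after dosing. Complementation fluorescence scored as nuclear/cytoplasmic ratio at 488 nm in at least 400 cells per image; gain fitted versus DMSO.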

[13] = biological target: rat Mineralocorticoid Receptor (MR), Nr3c2 (gene 25672) (UniProt P22199); assay: NVS_NR_rMR: NovaScreen (NVS) Nuclear Receptor Binding Assay for rat Mineralocorticoid Receptor (MR) (AID 2283355)
Summary of the method: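 Cell-free radioligand binding to mineralocorticoid receptor from adrenalectomized rat brain supernatant, scintillation counting after 24 h. Primary screen in duplicate at 25 uM; actives retested in concentration series. Loss of specific binding versus DMSO.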

[14] = biological target: Retinoic acid receptor alpha (Homo sapiens) (UniProt P10276); assay: NVS_NR_hRAR_Antagonist: NovaScreen (NVS) Nuclear Receptor Binding Assay for human Retinoic Acid Alpha Receptor Antagonism (RAR) (AID 2283358)
Summary of the method: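 Cell-free TR-FRET binding assay with extracted human RARalpha in antagonist mode, read 2 h after dosing. Loss of signal was fitted relative to DMSO; the primary screen used 25 uM in duplicate, with concentration series on follow-up.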

[15] = biological target: human Peroxisome Proliferator-activated Receptor alpha (PPARa), PPARA (gene 5465) (UniProt Q07869); assay: NVS_NR_hPPARa: NovaScreen (NVS) Nuclear Receptor Binding Assay for human Peroxisome Proliferator-activated Receptor alpha (PPARa) (AID 2283359);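 note: activity means loss of TR-FRET signal versus DMSO baseline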
Summary of the method: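 Cell-free TR-FRET binding assay with extracted PPARα protein, read 1 h after dosing. Primary screen in duplicate at 25 uM, with actives retested in concentration series. Loss of signal versus DMSO.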

human Peripheral-type Benzodiazepine Receptor (PBR), TSPO (gene 706), sequence (P30536 whole entry, looked up): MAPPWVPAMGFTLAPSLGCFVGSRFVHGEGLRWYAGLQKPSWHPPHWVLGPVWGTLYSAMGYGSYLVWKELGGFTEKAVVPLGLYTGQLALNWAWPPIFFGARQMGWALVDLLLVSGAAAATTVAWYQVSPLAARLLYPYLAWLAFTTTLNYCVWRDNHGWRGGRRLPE
T1 sequence (P03372 whole entry, looked up, the tested form may be a part): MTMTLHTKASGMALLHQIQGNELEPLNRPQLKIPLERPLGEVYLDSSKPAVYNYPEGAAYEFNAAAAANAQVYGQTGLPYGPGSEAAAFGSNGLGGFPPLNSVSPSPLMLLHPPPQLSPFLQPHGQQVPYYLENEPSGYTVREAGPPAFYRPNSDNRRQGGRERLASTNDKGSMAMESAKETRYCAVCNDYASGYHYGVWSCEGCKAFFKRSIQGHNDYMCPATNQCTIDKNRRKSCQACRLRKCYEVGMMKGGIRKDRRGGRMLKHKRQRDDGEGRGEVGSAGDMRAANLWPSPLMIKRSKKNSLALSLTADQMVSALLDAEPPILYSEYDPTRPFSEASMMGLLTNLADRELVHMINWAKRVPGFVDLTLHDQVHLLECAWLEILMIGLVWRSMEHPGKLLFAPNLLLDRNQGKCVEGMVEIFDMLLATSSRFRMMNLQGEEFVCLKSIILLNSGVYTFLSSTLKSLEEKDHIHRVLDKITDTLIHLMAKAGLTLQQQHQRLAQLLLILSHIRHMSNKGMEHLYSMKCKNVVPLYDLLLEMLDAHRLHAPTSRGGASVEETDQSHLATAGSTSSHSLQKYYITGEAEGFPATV
T1 sequence (Q92731 whole entry, looked up, the tested form may be a part): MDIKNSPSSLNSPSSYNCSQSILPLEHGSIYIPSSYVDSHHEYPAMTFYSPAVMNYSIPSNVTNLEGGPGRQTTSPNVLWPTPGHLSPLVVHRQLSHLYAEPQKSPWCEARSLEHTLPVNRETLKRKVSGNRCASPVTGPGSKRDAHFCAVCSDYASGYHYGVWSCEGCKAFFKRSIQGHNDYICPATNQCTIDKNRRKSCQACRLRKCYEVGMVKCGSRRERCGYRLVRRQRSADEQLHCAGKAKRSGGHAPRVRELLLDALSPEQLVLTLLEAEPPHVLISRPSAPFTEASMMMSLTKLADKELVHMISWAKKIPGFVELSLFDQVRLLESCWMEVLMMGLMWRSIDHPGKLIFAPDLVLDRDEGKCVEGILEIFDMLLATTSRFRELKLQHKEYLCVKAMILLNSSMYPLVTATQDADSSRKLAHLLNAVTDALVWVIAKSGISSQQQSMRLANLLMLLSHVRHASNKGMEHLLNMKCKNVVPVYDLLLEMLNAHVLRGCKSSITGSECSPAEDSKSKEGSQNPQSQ
Estrogen receptor (Homo sapiens), sequence (P03372 whole entry, looked up, the tested form may be a part): as the sequence (P03372 whole entry, looked up, the tested form may be a part) above
rat Thyrotropin Releasing Hormone Receptor (TRH), Trhr (gene 25570), sequence (Q01717 whole entry, looked up): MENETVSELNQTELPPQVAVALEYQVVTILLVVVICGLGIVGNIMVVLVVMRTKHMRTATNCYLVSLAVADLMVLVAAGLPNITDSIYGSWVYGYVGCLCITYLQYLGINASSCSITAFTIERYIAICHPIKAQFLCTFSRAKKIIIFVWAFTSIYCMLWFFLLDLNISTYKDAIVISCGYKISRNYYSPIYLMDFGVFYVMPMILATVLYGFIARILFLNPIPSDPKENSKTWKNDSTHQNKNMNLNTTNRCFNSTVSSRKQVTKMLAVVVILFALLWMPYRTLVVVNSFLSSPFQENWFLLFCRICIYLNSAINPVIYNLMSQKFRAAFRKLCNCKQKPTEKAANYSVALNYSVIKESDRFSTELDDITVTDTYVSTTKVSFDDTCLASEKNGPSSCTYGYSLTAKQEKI
rat Peripheral-type Benzodiazepine Receptor (PBR), Tspo (gene 24230), sequence (P16257 whole entry, looked up): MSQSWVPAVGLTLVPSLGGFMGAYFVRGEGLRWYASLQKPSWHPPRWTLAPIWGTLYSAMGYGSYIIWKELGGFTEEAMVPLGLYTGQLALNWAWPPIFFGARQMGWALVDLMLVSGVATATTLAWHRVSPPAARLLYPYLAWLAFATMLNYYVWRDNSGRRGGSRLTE
Retinoic acid receptor alpha (Homo sapiens), sequence (P10276 whole entry, looked up): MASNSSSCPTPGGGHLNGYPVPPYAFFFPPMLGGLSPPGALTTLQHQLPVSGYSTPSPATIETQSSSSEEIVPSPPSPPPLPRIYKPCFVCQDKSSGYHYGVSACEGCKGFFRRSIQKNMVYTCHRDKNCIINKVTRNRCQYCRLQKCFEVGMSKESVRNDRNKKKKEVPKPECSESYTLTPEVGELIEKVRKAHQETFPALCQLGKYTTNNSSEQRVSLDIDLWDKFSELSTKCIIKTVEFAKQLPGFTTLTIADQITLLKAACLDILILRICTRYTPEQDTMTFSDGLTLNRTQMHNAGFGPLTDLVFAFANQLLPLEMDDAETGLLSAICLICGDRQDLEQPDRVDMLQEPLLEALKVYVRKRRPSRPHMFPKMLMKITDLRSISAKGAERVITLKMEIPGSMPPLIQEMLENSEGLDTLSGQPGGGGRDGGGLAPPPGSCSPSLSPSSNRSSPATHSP
Androgen Receptor/SRC-1 Co-activator, AR (gene 367), sequence (P10275 whole entry, looked up, the tested form may be a part): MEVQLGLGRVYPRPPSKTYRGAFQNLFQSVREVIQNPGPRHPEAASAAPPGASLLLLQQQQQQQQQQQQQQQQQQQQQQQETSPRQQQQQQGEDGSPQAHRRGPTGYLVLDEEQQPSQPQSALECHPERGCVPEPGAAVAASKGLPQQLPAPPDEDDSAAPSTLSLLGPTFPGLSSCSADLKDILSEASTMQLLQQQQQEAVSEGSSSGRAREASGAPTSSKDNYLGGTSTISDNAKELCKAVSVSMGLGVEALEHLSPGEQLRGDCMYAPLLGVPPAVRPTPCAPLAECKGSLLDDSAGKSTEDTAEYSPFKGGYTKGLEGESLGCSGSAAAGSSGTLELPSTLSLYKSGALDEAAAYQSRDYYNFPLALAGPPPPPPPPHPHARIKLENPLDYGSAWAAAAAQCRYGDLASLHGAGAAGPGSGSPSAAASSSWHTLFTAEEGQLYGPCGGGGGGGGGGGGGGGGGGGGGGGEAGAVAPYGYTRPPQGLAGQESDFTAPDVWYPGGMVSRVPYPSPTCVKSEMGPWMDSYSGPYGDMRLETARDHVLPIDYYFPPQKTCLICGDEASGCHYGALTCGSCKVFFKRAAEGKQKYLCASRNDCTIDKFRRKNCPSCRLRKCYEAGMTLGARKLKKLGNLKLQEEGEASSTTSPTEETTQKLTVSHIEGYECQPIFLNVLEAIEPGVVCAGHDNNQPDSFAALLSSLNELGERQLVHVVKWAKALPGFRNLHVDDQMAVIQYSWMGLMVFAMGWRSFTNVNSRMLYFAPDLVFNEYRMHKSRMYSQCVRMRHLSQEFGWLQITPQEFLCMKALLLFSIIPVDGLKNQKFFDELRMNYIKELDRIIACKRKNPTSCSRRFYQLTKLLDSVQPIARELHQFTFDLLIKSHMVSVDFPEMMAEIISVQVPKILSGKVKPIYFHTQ
Estrogen receptor beta (Homo sapiens), sequence (Q92731 whole entry, looked up, the tested form may be a part): as the sequence (Q92731 whole entry, looked up, the tested form may be a part) above
bovine Estrogen Receptor (ER), ESR1 (gene 407238), sequence (P49884 whole entry, looked up): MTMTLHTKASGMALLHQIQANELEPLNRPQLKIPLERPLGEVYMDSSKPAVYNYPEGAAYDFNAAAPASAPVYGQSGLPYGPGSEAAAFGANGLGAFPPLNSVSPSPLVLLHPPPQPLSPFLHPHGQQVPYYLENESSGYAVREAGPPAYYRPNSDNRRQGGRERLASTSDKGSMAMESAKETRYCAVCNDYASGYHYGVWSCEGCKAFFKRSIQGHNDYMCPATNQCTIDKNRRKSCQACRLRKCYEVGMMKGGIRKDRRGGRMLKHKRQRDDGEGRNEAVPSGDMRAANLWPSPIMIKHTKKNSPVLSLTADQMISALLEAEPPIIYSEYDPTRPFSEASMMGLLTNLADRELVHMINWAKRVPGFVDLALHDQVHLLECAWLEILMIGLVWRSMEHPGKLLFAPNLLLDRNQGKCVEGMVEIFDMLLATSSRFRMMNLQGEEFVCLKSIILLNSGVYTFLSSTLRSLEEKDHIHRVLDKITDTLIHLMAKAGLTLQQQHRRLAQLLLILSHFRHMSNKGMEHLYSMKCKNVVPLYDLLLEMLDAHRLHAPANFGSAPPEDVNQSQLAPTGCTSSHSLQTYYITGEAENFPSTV

C/C=C/C=C/CCCCCCCO
outcome [1]: inactive | AC50 [2]: 12.2 µM (active) | outcome [3]: inactive | outcome [4]: inactive

COC(OC)(C(=O)c1ccccc1)c1ccccc1
AC50 [2]: 21.9 µM (active) | AC50 [5]: 25 µM (active) | outcome [6]: inactive | AC50 [7]: 25 µM (active) | outcome [7]: inactive

CCCCNS(=O)(=O)c1ccccc1
outcome [1]: inactive | AC50 [5]: 25 µM (active) | outcome [3]: inactive | outcome [8]: inactive | outcome [9]: inactive | outcome [10]: inactive

CCCCC(=O)O
outcome [1]: inactive | outcome [3]: inactive | outcome [8]: inactive | outcome [9]: inactive

O=C(Oc1ccccc1)c1ccccc1C(=O)Oc1ccccc1
AC50 [2]: 1.78 µM (active) | AC50 [5]: 30.9 µM (active)

C=Cc1cccc(C)c1
outcome [11]: inactive

COC(=O)[C@H](Cc1ccccc1)NC(=O)[C@@H](N)CC(=O)O (H-Asp-Phe-OMe)
outcome [1]: inactive | outcome [3]: inactive

CC(Cl)COP(=O)(OCC(C)Cl)OCC(C)Cl (centres undefined)
AC50 [2]: 25 µM (active) | AC50 [5]: 13.4 µM (active)

N#Cc1ccc(C(c2ccc(C#N)cc2)n2cncn2)cc1
outcome [12]: inactive

CC(=O)OCc1ccccc1
outcome [12]: inactive

Oc1ccc(/C=C/c2cc(O)cc(O)c2)cc1
outcome [13]: inactive

CCCCCCCCCCCCCCCCCCOS(=O)(=O)O
outcome [14]: inactive

O=c1c(O)c(-c2ccc(O)cc2O)oc2cc(O)cc(O)c12
AC50 [14]: 6.95 µM (active)

CCc1cccc(C)c1N
AC50 [3]: 74.6 µM (active) | outcome [4]: inactive | outcome [12]: inactive

CC(=O)/C=C/C1C(C)=CCCC1(C)C (centres undefined)
outcome [3]: inactive

Cc1ccc(C)c(OCCCC(C)(C)C(=O)O)c1
outcome [3]: inactive | outcome [4]: inactive | outcome [8]: inactive | outcome [12]: inactive | outcome [13]: inactive | outcome [9]: inactive

CC(=O)c1ccccc1O
outcome [3]: inactive

CC(C)(C)N
outcome [3]: inactive | outcome [4]: inactive

O=S(=O)(O)c1ccc(N=Nc2c(O)ccc3ccccc23)cc1
outcome [3]: inactive | outcome [4]: inactive | outcome [9]: inactive

C=C(C)C1CC=C(C)CC1 (centres undefined)
outcome [3]: inactive

C[Si]1(C)O[Si](C)(C)O[Si](C)(C)O[Si](C)(C)O[Si](C)(C)O1
AC50 [3]: 50 µM (active)

Cc1c(C(=O)c2c[nH]n(C)c2=O)ccc(S(C)(=O)=O)c1C1=NOCC1
outcome [3]: inactive | outcome [4]: inactive | outcome [8]: inactive | outcome [9]: inactive | outcome [10]: inactive

CCCCC(CC)COC(=O)/C=C/c1ccc(OC)cc1 (centres undefined)
outcome [3]: inactive | outcome [4]: inactive | outcome [12]: inactive

CCc1occc(=O)c1O
outcome [3]: inactive

O=C(O)/C=C/c1ccccc1
AC50 [3]: 34.2 µM (active)

CCCC=C(C=O)CC
outcome [3]: inactive | outcome [9]: inactive | outcome [10]: inactive

NC(=O)Nc1ccccc1
outcome [3]: inactive | outcome [8]: inactive | outcome [9]: inactive | outcome [10]: inactive | outcome [14]: inactive

CCCCCCCCCCCCCC(=O)OC(C)C
outcome [3]: inactive | outcome [8]: inactive | outcome [12]: inactive | outcome [9]: inactive

CC(C)COC(=O)CC(C(=O)OCC(C)C)S(=O)(=O)O (centres undefined)
outcome [3]: inactive | outcome [8]: inactive | outcome [9]: inactive | outcome [10]: inactive

CCC1COC(=O)O1 (centres undefined)
outcome [3]: inactive | outcome [4]: inactive

CCCCCCOc1ccc(N)cc1
AC50 [3]: 23.9 µM (active)

O=C(Oc1ccccc1)c1ccccc1O
outcome [3]: inactive

Fc1ccc(Br)cc1
outcome [3]: inactive | outcome [4]: inactive

CCC(C)(O)CCCC(C)C (centres undefined)
outcome [3]: inactive | outcome [4]: inactive

CCC[Si](OC)(OC)OC
outcome [3]: inactive | outcome [4]: inactive | outcome [8]: inactive | outcome [12]: inactive | outcome [9]: inactive | outcome [10]: inactive

CCCCOCCOC(=O)COc1ccc(Cl)cc1Cl
outcome [3]: inactive | outcome [4]: inactive | outcome [8]: inactive | outcome [9]: inactive

CC1=CC=C(C(C)C)CC1
AC50 [3]: 31.5 µM (active)

O=C(O)c1ccc2c(c1)C(=O)OC2=O
outcome [3]: inactive | outcome [4]: inactive | outcome [8]: inactive | outcome [9]: inactive | outcome [10]: inactive

CC12CCC(CC1)C(C)(C)O2
outcome [3]: inactive | outcome [4]: inactive

COc1cc(O)c(C(=O)c2ccccc2)cc1S(=O)(=O)O
outcome [3]: inactive | outcome [4]: inactive | outcome [8]: inactive | outcome [12]: inactive | outcome [9]: inactive | outcome [10]: inactive

CCCCCC(=O)OCC
outcome [3]: inactive | outcome [8]: inactive | outcome [9]: inactive | outcome [10]: inactive

CCCCCCCCCCCC(=O)N(C)CC(=O)O
outcome [7]: inactive | outcome [3]: inactive | outcome [4]: inactive | outcome [9]: inactive | outcome [10]: inactive

CCCCCCCCCC(C)=O
outcome [3]: inactive | AC50 [4]: 68.5 µM (active) | outcome [8]: inactive | outcome [12]: inactive | outcome [9]: inactive | outcome [10]: inactive

COc1ccc(C(=O)c2ccccc2)c(O)c1
AC50 [3]: 66.7 µM (active) | AC50 [4]: 58.4 µM (active) | AC50 [8]: 31 µM (active) | outcome [12]: inactive | AC50 [9]: 58.7 µM (active) | AC50 [10]: 50 µM (active)

O=C(OCCc1ccccc1)c1ccccc1
outcome [3]: inactive

COC(=O)c1ccccc1C
outcome [3]: inactive | outcome [8]: inactive | outcome [9]: inactive

C=C[C@@]1(C)CC(=O)[C@]2(O)[C@@]3(C)[C@@H](O)CCC(C)(C)[C@@H]3[C@H](O)[C@H](OC(C)=O)[C@@]2(C)O1
outcome [3]: inactive | outcome [8]: inactive | AC50 [9]: 36.1 µM (active) | outcome [10]: inactive

O=C(O)CC(C(=O)O)S(=O)(=O)O (centres undefined)
outcome [3]: inactive | outcome [4]: inactive

CCCCCCCO
outcome [3]: inactive | outcome [8]: inactive | outcome [9]: inactive | outcome [10]: inactive

CC1(C)[C@@H]2CC[C@@]1(C)C(=O)C2
outcome [3]: inactive | outcome [4]: inactive | outcome [8]: inactive | outcome [9]: inactive | outcome [10]: inactive

CCCCc1ccc(Cl)cc1
outcome [3]: inactive | outcome [4]: inactive | outcome [8]: inactive | outcome [9]: inactive | outcome [10]: inactive

O=C(O)CCC(=O)O
outcome [3]: inactive | outcome [4]: inactive

CCCC(CC)c1ccccc1 (centres undefined)
outcome [3]: inactive | outcome [8]: inactive | outcome [9]: inactive | outcome [10]: inactive | outcome [15]: inactive
